According to PubChem BioAssay AID624260 (Broad Institute, 2012):
Hit rate of the full screen: of about 44,000 compounds, about 30 (0.07%) were called active. Not shown: some 1% with an inconclusive outcome. This is one part of a sample in which actives are shown more often than they occur. A number with no mark means an inactive call. No stated cut-off is given here; in the data, active means inhibition above about 54% (passing the limit was not always enough); inconclusive means no clear call, values can overlap the other calls.

Target: Histone-lysine N-methyltransferase NSD2 (Homo sapiens) (UniProt O96028)
Sequence (O96028 whole entry, looked up): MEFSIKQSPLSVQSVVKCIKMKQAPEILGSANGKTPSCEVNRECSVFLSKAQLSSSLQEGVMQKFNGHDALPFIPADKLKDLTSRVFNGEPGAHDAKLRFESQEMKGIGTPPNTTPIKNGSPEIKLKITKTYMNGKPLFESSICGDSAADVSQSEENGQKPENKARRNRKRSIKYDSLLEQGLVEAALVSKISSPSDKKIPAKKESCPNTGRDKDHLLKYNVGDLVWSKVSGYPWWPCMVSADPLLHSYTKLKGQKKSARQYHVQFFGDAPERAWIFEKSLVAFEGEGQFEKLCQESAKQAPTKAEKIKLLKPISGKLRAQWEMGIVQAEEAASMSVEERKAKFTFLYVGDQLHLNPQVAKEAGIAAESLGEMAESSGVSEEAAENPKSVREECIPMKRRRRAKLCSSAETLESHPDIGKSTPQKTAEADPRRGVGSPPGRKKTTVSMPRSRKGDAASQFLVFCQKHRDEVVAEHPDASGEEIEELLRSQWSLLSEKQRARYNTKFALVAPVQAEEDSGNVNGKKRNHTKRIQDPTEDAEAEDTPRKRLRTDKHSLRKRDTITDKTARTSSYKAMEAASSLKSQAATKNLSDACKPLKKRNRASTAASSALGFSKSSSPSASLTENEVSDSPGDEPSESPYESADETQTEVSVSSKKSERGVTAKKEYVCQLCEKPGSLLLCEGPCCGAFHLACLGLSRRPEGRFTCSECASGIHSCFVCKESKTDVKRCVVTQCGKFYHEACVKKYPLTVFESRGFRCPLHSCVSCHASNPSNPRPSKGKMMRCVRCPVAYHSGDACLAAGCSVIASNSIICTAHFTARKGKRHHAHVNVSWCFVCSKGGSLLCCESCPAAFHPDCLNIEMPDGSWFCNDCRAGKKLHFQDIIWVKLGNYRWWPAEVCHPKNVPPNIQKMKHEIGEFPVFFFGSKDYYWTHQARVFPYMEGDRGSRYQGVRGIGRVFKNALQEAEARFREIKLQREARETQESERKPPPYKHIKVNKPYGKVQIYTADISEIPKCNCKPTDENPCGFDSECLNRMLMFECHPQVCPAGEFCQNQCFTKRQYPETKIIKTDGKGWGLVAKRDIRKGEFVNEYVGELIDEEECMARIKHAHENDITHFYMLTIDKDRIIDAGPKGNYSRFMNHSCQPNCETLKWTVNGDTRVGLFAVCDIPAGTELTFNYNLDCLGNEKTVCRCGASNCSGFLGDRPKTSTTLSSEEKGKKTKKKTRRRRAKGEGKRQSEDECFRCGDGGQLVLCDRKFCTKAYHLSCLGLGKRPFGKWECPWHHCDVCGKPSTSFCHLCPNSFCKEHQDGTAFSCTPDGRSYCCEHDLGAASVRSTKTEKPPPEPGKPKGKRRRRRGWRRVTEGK
Assay: NSD2 histone methyltransferase activity blockers – biochemical, plate reader, single point, primary screen (AID 624260);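 further: inhibitors reduce the monomethyl H3K36 fluorescence signal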
Conditions: NSD2-SET H3K36me1 DELFIA fluorescence, at 12.5 µM, active compounds read high

SMILES | inhibition
COc1ccc(-c2cnc3c(c2)C(=O)N([C@@H](C)CO)C[C@@H](C)[C@H](CN(C)C)O3)cc1 | 9.08%
CC(=O)N(C)C[C@@H]1Oc2cc(-c3cccc(F)c3)ccc2S(=O)(=O)N([C@H](C)CO)C[C@H]1C | -1.69%
COc1ccc(-c2cnc3c(c2)C(=O)N([C@@H](C)CO)C[C@H](C)[C@H](CN(C)C(=O)Cc2cccnc2)O3)cc1 | -0.562%
COc1cccc(S(=O)(=O)N[C@H]2CC[C@H](CC(=O)NC3CCC3)O[C@H]2CO)c1 | 8.91%
Cc1ccc(-c2ccc3c(c2)O[C@H](CN(C)C(=O)Nc2ccccc2)[C@@H](C)CN([C@@H](C)CO)S3(=O)=O)cc1 | -6.18%
O=C(C[C@@H]1C[C@H]2c3cc(NS(=O)(=O)c4ccc(F)cc4)ccc3O[C@H]2[C@H](CO)O1)NCCc1ccccc1 | 4.07%
C[C@H](CO)N1C[C@H](C)[C@@H](CN(C)S(=O)(=O)c2ccc(F)cc2)Oc2ccc(NC(=O)CCCCCC(=O)Nc3ccccc3N)cc2CC1=O | -1.08%
CC(C)NC(=O)N(C)C[C@H]1Oc2ncc(C#CC3(O)CCCC3)cc2C(=O)N([C@H](C)CO)C[C@@H]1C | -3.09%
Cc1[nH]c(/C=C2\C(=O)Nc3ccc(S(=O)(=O)Cc4c(Cl)cccc4Cl)cc32)c(C)c1C(=O)N1CCC[C@@H]1CN1CCCC1 | 67.1% (active)
COc1ccc(S(=O)(=O)N[C@@H]2C=C[C@@H](CC(=O)N3CCc4ccccc4C3)O[C@@H]2CO)cc1 | 3.25%
C[C@H](CO)N1C[C@H](C)[C@@H](CN(C)Cc2ccccc2)OCCCC[C@H](C)Oc2ccc(NC(=O)Cc3ccccc3)cc2C1=O | -3.29%
CCC(=O)N(C)C[C@@H]1Oc2cc(-c3ccc(OC)cc3)ccc2S(=O)(=O)N([C@@H](C)CO)C[C@H]1C | 1.75%
CCCC#Cc1ccc2c(c1)O[C@H](CN(C)C(=O)c1ccncc1)[C@H](C)CN([C@H](C)CO)S2(=O)=O | 5.45%
C[C@@H](O)C#Cc1ccc2c(c1)O[C@@H](CN(C)Cc1cccnc1)[C@@H](C)CN([C@@H](C)CO)S2(=O)=O | 3.08%
C[C@@H]1CN([C@@H](C)CO)C(=O)c2cc(-c3ccncc3)cnc2O[C@@H]1CN(C)C(=O)C1CCCCC1 | 1.45%
COc1ccccc1CNC(=O)C[C@@H]1C[C@@H]2c3cc(NC(=O)C4CCOCC4)ccc3O[C@@H]2[C@@H](CO)O1 | -2.77%
C[C@@H]1CN([C@H](C)CO)S(=O)(=O)c2ccc(Br)cc2O[C@@H]1CN(C)Cc1cncnc1 | 1.53%
CCCNC(=O)C[C@H]1C[C@@H]2c3cc(NC(=O)C4CCOCC4)ccc3O[C@@H]2[C@@H](CO)O1 | 11%
C[C@H](CO)N1C[C@H](C)[C@@H](CN(C)Cc2ccc(Cl)c(Cl)c2)Oc2ccc(NC(=O)Cn3cnnn3)cc2CC1=O | -4.84%
C[C@H](CO)N1C[C@H](C)[C@@H](CN(C)C(=O)C2CC2)Oc2cc(-c3cccc(C#N)c3)ccc2S1(=O)=O | -3.58%
C[C@H](CO)N1C[C@H](C)[C@@H](CN(C)C(=O)Nc2ccccc2)Oc2ncc(C3=CCCC3)cc2C1=O | -0.747%
O=C(C[C@H]1CC[C@H](NC(=O)Nc2ccc(C(F)(F)F)cc2)[C@H](CO)O1)NCCN1CCCC1 | -1.99%
CC(C)CC#Cc1ccc2c(c1)O[C@@H](CN(C)C(=O)c1ccccc1F)[C@H](C)CN([C@H](C)CO)S2(=O)=O | -7.41%

SMILES | inhibition
C[C@@H]1CN([C@@H](C)CO)S(=O)(=O)c2ccc(-c3cccc(C(=O)N(C)C)c3)cc2O[C@@H]1CN(C)C | 1.16%
CN(C)C(=O)C[C@H]1C[C@H]2c3cc(NC(=O)Nc4ccccc4F)ccc3O[C@H]2[C@@H](CO)O1 | 2.09%
COc1ccc(S(=O)(=O)Nc2ccc3c(c2)C(=O)N([C@@H](C)CO)C[C@H](C)[C@@H](CN(C)S(=O)(=O)c2ccc(C)cc2)OCCCC[C@@H](C)O3)cc1 | -8.56%
C[C@@H]1CN([C@H](C)CO)S(=O)(=O)c2ccc(/C=C/c3ccccc3)cc2O[C@@H]1CN(C)C(=O)Nc1ccc(F)cc1 | -10.2%
COc1ccc(C#Cc2cnc3c(c2)C(=O)N([C@H](C)CO)C[C@H](C)[C@H](CN(C)C(=O)CC2CC2)O3)cc1 | -0.614%
CCCNC(=O)N(C)C[C@H]1Oc2ncc(-c3cccc(C#N)c3)cc2C(=O)N([C@@H](C)CO)C[C@H]1C | -7.82%
C[C@H](CO)N1C[C@H](C)[C@@H](CN(C)C)Oc2cc(C#Cc3ccccc3)ccc2S1(=O)=O | -6.31%
C[C@H](CO)N1C[C@H](C)[C@@H](CN(C)S(=O)(=O)c2cccc(F)c2)Oc2ncc(-c3cccc(F)c3)cc2C1=O | -2.04%
C/C=C/c1ccc2c(c1)O[C@H](CN(C)C(=O)CN(C)C)[C@H](C)CN([C@@H](C)CO)S2(=O)=O | 1.3%
CCC(=O)N(C)C[C@H]1Oc2cc(-c3ccc(C)cc3)ccc2S(=O)(=O)N([C@@H](C)CO)C[C@H]1C | -0.743%
C[C@@H]1CN([C@H](C)CO)C(=O)Cc2cc(NC(=O)Nc3cccc4ccccc34)ccc2O[C@H]1CN(C)C(=O)Nc1ccc2c(c1)OCO2 | -7.81%
O=C(C[C@H]1C[C@@H]2c3cc(NC(=O)CC4CC4)ccc3O[C@@H]2[C@@H](CO)O1)NCc1cc(F)ccc1F | 9.35%
COc1cc(/C=N/NC(=O)c2ccc(C(=O)NO)cc2)ccc1O | -2.52%
C[C@H](CO)N1C[C@H](C)[C@@H](CN(C)C(=O)C2CCCCC2)Oc2cc(C3=CCCC3)ccc2S1(=O)=O | -2.1%
CC(C)CC#Cc1ccc2c(c1)O[C@H](CN(C)C(=O)CC1CC1)[C@@H](C)CN([C@@H](C)CO)S2(=O)=O | -15.5%
COCC(=O)N(C)C[C@H]1Oc2ncc(-c3ccc(C)cc3)cc2C(=O)N([C@@H](C)CO)C[C@@H]1C | 25.2%
C[C@@H]1CCCCO[C@H](CN(C)S(=O)(=O)c2ccc(Cl)cc2)[C@H](C)CN([C@H](C)CO)C(=O)c2cc(NC(=O)NC3CCCCC3)ccc2O1 | 5.74%
C[C@H](CO)N1C[C@H](C)[C@H](CN(C)C(=O)Nc2ccc3c(c2)OCO3)Oc2cc(C#Cc3ccncc3)ccc2S1(=O)=O | 2.61%
CCC(=O)N(C)C[C@H]1Oc2cc(/C=C/c3ccccc3)ccc2S(=O)(=O)N([C@H](C)CO)C[C@@H]1C | 2.05%
Cc1ccc(S(=O)(=O)N(C)C[C@@H]2Oc3ccc(NC(=O)C4CCCCC4)cc3CC(=O)N([C@@H](C)CO)C[C@H]2C)cc1 | -6.23%
Cc1noc(C)c1NC(=O)Nc1ccc2c(c1)CC(=O)N([C@@H](C)CO)C[C@@H](C)[C@H](CN(C)Cc1ccc(Oc3ccccc3)cc1)O2 | -7.73%
C[C@@H]1CN([C@@H](C)CO)C(=O)Cc2cc(NS(=O)(=O)c3ccc(Cl)cc3)ccc2O[C@H]1CN(C)C(=O)Nc1cccc2ccccc12 | -4.23%
CC(=O)N(C)C[C@@H]1Oc2cc(-c3cccnc3)ccc2S(=O)(=O)N([C@@H](C)CO)C[C@H]1C | -5.41%

SMILES | inhibition
COCC#Cc1ccc2c(c1)O[C@H](CN(C)C(=O)CC1CC1)[C@@H](C)CN([C@@H](C)CO)S2(=O)=O | 8.01%
C[C@H](O)C#Cc1cnc2c(c1)C(=O)N([C@@H](C)CO)C[C@H](C)[C@@H](CN(C)C(=O)c1ccncc1)O2 | 0.0295%
COc1ccc(NC(=O)N(C)C[C@H]2Oc3cc(C#CCN(C)C)ccc3S(=O)(=O)N([C@@H](C)CO)C[C@@H]2C)cc1 | 5.29%
CC(=O)N(C)C[C@H]1Oc2ncc(C#CC3(O)CCCC3)cc2C(=O)N([C@@H](C)CO)C[C@@H]1C | 4.16%
C[C@H]1CN([C@@H](C)CO)C(=O)c2cc(C3=CCCCC3)cnc2O[C@H]1CN(C)Cc1ccncc1 | 3.39%
COc1ccc(NC(=O)Nc2ccc3c(c2)C(=O)N([C@@H](C)CO)C[C@@H](C)[C@H](CN(C)C(=O)CCC(F)(F)F)OCCCC[C@@H](C)O3)cc1 | -1.97%
C[C@@H](NC(=O)C[C@H]1C[C@@H]2c3cc(NC(=O)C4CCC4)ccc3O[C@@H]2[C@@H](CO)O1)c1ccccc1 | -3.13%
COc1ccc(NC(=O)Nc2ccc3c(c2)[C@@H]2C[C@H](CC(=O)N4CCCCC4)O[C@H](CO)[C@@H]2O3)cc1 | 4.87%
COCC(=O)N(C)C[C@@H]1Oc2cc(C3=CCCC3)ccc2S(=O)(=O)N([C@@H](C)CO)C[C@H]1C | -2.03%
C[C@@H]1CN([C@@H](C)CO)S(=O)(=O)c2ccc(Br)cc2O[C@H]1CN(C)S(=O)(=O)c1ccccc1 | 0.606%
C[C@H](CO)N1C[C@H](C)[C@@H](CN(C)CC2CC2)Oc2ccc(NC(=O)CCCN(C)C)cc2CC1=O | 3.07%
CCCN(C)C[C@H]1Oc2cc(C#CCC3CCCC3)ccc2S(=O)(=O)N([C@@H](C)CO)C[C@@H]1C | 1.41%
C[C@H]1CN([C@@H](C)CO)S(=O)(=O)c2ccc(-c3cccc(C#N)c3)cc2O[C@H]1CN(C)CC1CC1 | 18.1%
C[C@H](CO)N1C[C@H](C)[C@H](CN(C)Cc2ccccc2)OCCCC[C@H](C)Oc2ccc(NC(=O)c3ccccc3)cc2C1=O | 8.82%
CCCC#Cc1cnc2c(c1)C(=O)N([C@H](C)CO)C[C@@H](C)[C@@H](CN(C)C(=O)C1CCOCC1)O2 | 11.1%
COc1ccc(NC(=O)Nc2ccc3c(c2)C(=O)N([C@H](C)CO)C[C@@H](C)[C@H](CN(C)C(=O)Cc2ccccc2)OCCCC[C@H](C)O3)cc1 | -2.17%
Cc1ccc(-c2cnc3c(c2)C(=O)N([C@H](C)CO)C[C@@H](C)[C@H](CN(C)Cc2ccccc2C(=O)O)O3)cc1 | 12.9%
COc1cccc(CNC(=O)C[C@H]2CC[C@@H](NC(=O)C3CCC3)[C@@H](CO)O2)c1 | 2.46%
CCCNC(=O)C[C@H]1C[C@@H]2c3cc(NC(=O)c4ccc5c(c4)OCO5)ccc3O[C@@H]2[C@@H](CO)O1 | 7.66%
O=C(C[C@@H]1C[C@@H]2c3cc(NS(=O)(=O)c4ccc(F)cc4)ccc3O[C@@H]2[C@@H](CO)O1)NCc1ccncc1 | 1.12%
CC(=O)N(C)C[C@H]1Oc2ncc(C#Cc3ccc(F)cc3)cc2C(=O)N([C@H](C)CO)C[C@@H]1C | 3.93%
